# Laboratory results reported in article PMC7862700, “An all-to-all approach to the identification of sequence-specific readers for epigenetic DNA modifications on cytosine”.
# What was measured:
# Test in all cases: DAPPL (digital affinity profiling via proximity ligation, sequencing); 10 mM Tris-HCl pH 7.5, 50 mM NaCl, 1 mM DTT, 4% glycerol, room temperature, 30 min; GST-TFs on glutathione beads, 16-mer random dsDNA library, 0.1% formaldehyde crosslink after washing; high values mean tight binding
# FLI1 = biological target: T1, FLI1 (Homo sapiens, UniProt Q01543 1-452); conditions: protein: recombinant; tags: N-terminal GST; dsDNA, one strand shown
# T1 sequence: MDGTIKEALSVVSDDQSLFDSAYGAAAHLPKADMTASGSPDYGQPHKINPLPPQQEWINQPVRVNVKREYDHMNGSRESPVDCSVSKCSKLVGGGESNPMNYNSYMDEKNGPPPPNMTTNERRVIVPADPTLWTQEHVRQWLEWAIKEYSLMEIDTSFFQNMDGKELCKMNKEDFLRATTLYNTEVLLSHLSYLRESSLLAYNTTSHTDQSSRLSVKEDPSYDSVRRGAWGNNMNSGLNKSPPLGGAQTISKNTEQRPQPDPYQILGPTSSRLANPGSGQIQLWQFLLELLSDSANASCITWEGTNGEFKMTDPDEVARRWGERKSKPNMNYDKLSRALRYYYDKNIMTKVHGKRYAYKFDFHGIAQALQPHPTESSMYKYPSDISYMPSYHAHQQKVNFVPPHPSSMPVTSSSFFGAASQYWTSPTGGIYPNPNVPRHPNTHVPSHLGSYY
# Summary of the method: (§1)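 Pools of DNA-barcoded human transcription factors, expressed in yeast as GST fusions on glutathione beads and combined with a tag-only sample, were incubated with 200 nmole of a 16-mer random double-stranded DNA library. Incubation took 30 min at room temperature in Tris/NaCl/DTT/glycerol buffer and was followed by washing, 0.1% formaldehyde crosslinking, proximity ligation (BsaI/T4 ligase, 1 h, 37 °C), PCR amplification and sequencing on an Illumina NextSeq500. Binding signal is the ratio of a hexamer's read frequency for a factor to its frequency for the tag-only sample.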
# ELK1 = biological target: T2, ELK1 (Homo sapiens, UniProt P19419 1-428); conditions: protein: recombinant; tags: N-terminal GST; dsDNA, one strand shown
# T2 sequence: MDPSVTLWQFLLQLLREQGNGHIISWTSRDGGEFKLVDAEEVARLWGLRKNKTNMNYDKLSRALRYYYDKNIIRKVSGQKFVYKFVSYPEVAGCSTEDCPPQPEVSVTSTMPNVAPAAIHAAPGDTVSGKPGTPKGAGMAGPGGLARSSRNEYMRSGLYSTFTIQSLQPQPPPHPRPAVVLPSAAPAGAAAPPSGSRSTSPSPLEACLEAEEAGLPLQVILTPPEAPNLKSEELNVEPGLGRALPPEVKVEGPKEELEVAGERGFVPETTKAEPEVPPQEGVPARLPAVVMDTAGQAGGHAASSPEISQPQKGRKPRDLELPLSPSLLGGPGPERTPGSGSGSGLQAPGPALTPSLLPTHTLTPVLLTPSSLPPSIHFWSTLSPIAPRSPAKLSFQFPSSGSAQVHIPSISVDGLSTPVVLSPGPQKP
# Summary of the method: as §1
# GABPA = biological target: T3, GABPA (Homo sapiens, UniProt Q06546 1-454); conditions: protein: recombinant; tags: N-terminal GST; dsDNA, one strand shown
# T3 sequence: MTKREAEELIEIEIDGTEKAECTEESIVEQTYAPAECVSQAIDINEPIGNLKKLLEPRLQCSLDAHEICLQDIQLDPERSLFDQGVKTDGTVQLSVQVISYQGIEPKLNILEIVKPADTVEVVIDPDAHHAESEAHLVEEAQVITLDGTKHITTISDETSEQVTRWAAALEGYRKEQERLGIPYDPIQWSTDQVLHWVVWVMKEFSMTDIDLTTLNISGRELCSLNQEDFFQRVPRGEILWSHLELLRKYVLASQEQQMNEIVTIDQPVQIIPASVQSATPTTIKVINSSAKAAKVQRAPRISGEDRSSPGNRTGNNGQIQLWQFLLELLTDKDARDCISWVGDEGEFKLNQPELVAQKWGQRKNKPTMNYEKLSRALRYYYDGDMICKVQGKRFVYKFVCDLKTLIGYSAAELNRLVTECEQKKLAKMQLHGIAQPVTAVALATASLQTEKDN
# Summary of the method: as §1
# ERG = biological target: T4, ERG (Homo sapiens, UniProt P11308 1-479); conditions: protein: recombinant; tags: N-terminal GST; dsDNA, one strand shown
# T4 sequence: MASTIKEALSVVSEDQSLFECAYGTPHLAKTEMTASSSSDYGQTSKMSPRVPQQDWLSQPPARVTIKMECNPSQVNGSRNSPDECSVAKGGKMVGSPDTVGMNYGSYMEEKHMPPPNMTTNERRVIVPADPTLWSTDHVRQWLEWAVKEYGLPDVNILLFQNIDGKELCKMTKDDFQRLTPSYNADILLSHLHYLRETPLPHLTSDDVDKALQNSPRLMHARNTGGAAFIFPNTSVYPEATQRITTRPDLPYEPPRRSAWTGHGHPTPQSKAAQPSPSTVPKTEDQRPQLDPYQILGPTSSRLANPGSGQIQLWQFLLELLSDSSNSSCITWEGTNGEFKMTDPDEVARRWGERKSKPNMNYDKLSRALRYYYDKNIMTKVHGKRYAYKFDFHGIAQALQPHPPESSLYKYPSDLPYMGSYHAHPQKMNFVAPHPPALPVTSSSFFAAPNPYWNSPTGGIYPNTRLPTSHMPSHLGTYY
# Summary of the method: as §1
# ELF1 = ELF1 (Homo sapiens, UniProt P32519 1-619); conditions: protein: recombinant; tags: N-terminal GST; dsDNA, one strand shown
# Summary of the method: as §1
# EHF = biological target: T5, EHF (Homo sapiens, UniProt Q9NZC4 1-300); conditions: protein: recombinant; tags: N-terminal GST; dsDNA, one strand shown
# T5 sequence: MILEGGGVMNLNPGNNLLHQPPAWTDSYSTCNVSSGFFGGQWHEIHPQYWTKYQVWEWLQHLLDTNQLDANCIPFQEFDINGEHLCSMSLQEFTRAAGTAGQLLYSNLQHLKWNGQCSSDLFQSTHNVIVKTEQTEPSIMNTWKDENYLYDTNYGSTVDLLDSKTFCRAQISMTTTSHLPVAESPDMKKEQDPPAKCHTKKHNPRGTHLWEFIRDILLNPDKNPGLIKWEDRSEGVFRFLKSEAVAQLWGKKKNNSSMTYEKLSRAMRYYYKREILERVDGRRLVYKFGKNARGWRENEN
# Summary of the method: as §1
# SPI1 = SPI1 (Homo sapiens, UniProt P17947 1-270); conditions: protein: recombinant; tags: N-terminal GST; dsDNA, one strand shown
# Summary of the method: as §1
# SPIB = SPIB (Homo sapiens, UniProt Q01892 1-262); conditions: protein: recombinant; tags: N-terminal GST; dsDNA, one strand shown
# Summary of the method: as §1
# ELK3 = biological target: T6, ELK3 (Homo sapiens, UniProt P41970 1-407); conditions: protein: recombinant; tags: N-terminal GST; dsDNA, one strand shown
# T6 sequence: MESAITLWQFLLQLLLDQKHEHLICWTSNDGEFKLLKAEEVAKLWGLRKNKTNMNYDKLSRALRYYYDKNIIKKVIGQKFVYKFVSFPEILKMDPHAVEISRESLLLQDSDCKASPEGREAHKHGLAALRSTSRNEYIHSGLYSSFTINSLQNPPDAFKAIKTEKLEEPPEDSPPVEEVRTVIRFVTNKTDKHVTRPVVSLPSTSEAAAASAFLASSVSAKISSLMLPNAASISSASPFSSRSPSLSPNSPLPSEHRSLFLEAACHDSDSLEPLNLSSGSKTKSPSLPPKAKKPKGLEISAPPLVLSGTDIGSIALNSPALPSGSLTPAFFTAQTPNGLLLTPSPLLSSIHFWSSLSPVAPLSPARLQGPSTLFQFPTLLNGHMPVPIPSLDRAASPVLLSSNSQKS
# Summary of the method: as §1
# FEV = biological target: T7, FEV (Homo sapiens, UniProt Q99581 1-238); conditions: protein: recombinant; tags: N-terminal GST; dsDNA, one strand shown
# T7 sequence: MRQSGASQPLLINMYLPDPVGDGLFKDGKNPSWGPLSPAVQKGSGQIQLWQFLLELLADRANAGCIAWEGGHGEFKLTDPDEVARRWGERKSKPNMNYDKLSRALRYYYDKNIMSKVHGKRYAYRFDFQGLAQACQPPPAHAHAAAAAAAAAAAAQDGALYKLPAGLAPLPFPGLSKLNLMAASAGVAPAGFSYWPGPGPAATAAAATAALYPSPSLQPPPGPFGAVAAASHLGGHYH
# Summary of the method: as §1
# ETV5 = ETV5 (Homo sapiens, UniProt P41161 1-510); conditions: protein: recombinant; tags: N-terminal GST; dsDNA, one strand shown
# Summary of the method: as §1
# HSF1 = HSF1 (Homo sapiens, UniProt Q00613 1-529); conditions: protein: recombinant; tags: N-terminal GST; chain copies: 3; dsDNA, one strand shown
# Summary of the method: as §1
# SPIC = biological target: T8, SPIC (Homo sapiens, UniProt Q8N5J4 1-248); conditions: protein: recombinant; tags: N-terminal GST; dsDNA, one strand shown
# T8 sequence: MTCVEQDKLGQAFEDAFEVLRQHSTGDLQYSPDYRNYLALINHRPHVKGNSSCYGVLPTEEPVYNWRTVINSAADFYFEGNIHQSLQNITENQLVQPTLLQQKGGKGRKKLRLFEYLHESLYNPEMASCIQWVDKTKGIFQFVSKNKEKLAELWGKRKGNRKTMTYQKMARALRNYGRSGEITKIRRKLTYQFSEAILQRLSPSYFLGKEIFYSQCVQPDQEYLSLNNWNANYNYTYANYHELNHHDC
# Summary of the method: as §1
# ELF4 = ELF4 (Homo sapiens, UniProt Q99607 1-663); conditions: protein: recombinant; tags: N-terminal GST; dsDNA, one strand shown
# Summary of the method: as §1
# ELK4 = biological target: T9, ELK4 (Homo sapiens, UniProt P28324-2 1-405); conditions: protein: recombinant; tags: N-terminal GST; dsDNA, one strand shown
# T9 sequence: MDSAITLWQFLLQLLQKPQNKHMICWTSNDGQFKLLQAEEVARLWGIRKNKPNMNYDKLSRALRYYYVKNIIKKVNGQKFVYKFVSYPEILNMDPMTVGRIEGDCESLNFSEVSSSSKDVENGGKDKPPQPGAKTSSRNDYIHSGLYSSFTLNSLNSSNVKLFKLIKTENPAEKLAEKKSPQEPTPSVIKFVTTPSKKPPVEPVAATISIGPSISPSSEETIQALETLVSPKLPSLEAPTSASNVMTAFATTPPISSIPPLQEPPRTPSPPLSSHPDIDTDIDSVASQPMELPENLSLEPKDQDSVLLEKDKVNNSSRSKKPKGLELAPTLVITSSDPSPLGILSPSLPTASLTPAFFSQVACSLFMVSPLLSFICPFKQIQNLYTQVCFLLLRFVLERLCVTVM
# Summary of the method: as §1
# ETV2 = biological target: T10, ETV2 (Homo sapiens, UniProt O00321 1-342); conditions: protein: recombinant; tags: N-terminal GST; dsDNA, one strand shown
# T10 sequence: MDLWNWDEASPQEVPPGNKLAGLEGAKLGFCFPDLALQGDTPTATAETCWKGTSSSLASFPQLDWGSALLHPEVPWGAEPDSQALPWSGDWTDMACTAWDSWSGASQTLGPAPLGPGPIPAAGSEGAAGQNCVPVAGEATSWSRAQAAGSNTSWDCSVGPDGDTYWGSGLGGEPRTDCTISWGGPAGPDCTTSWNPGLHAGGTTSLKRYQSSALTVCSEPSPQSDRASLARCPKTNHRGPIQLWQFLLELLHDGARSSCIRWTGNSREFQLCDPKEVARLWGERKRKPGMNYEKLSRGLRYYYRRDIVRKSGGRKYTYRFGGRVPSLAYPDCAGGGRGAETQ
# Summary of the method: as §1
# ELF3 = biological target: T11, ELF3 (Homo sapiens, UniProt P78545 1-371); conditions: protein: recombinant; tags: N-terminal GST; dsDNA, one strand shown
# T11 sequence: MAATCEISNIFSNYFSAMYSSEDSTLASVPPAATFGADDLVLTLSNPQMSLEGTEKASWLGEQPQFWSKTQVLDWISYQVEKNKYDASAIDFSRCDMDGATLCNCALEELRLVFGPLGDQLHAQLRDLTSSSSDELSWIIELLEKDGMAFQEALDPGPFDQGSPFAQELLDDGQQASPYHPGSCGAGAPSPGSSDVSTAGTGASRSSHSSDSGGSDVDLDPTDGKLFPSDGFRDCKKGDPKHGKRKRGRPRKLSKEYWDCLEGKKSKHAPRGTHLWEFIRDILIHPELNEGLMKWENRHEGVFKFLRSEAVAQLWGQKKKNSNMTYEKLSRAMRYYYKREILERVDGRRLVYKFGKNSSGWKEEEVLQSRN
# Summary of the method: as §1
# CRX = CRX (Homo sapiens, UniProt O43186 1-299); conditions: protein: recombinant; tags: N-terminal GST; dsDNA, one strand shown
# Summary of the method: as §1
# ETV1 = ETV1 (Homo sapiens, UniProt P50549 1-477); conditions: protein: recombinant; tags: N-terminal GST; dsDNA, one strand shown
# Summary of the method: as §1
# Chain of ELF1 (P32519 whole entry): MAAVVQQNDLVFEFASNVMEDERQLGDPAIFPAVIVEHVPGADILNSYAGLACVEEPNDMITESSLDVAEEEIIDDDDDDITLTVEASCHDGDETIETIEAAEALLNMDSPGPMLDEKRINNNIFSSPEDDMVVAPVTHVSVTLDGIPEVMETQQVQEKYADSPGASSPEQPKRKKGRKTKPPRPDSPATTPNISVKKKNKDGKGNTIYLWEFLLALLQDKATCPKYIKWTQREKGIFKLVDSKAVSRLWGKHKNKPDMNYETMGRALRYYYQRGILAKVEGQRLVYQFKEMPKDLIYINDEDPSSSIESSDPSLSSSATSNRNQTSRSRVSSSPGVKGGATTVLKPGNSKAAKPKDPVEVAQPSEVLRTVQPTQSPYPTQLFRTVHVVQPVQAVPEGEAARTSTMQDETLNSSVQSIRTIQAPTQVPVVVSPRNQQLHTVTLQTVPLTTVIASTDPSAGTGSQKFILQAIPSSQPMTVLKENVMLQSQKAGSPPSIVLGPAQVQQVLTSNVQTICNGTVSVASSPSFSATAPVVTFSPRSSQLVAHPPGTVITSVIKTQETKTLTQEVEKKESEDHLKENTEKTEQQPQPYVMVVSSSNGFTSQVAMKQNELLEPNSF
# Chain of CRX (O43186 whole entry): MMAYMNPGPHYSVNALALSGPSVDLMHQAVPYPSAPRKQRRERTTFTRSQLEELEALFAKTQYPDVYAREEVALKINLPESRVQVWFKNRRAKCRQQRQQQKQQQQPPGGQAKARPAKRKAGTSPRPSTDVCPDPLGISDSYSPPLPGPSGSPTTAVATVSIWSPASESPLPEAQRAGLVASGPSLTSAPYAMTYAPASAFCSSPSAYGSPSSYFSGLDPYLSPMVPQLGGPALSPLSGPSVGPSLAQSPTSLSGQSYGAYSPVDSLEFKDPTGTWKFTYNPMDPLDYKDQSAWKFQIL
# Chain of HSF1 (Q00613 whole entry): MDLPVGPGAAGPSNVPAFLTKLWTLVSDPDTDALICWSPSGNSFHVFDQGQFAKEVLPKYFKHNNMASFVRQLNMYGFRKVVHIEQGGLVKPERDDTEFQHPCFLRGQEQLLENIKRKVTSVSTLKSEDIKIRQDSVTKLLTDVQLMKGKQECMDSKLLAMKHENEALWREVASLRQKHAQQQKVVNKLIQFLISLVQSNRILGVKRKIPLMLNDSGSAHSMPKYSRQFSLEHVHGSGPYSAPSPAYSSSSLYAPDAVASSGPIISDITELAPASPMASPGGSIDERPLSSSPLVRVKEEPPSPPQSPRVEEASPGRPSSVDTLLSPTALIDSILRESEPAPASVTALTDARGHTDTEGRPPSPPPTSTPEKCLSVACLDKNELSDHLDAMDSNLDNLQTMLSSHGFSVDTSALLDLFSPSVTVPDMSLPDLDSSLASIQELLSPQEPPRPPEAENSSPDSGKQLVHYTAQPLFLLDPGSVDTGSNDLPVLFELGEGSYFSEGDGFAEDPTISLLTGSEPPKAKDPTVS
# Chain of ETV5 (P41161 whole entry): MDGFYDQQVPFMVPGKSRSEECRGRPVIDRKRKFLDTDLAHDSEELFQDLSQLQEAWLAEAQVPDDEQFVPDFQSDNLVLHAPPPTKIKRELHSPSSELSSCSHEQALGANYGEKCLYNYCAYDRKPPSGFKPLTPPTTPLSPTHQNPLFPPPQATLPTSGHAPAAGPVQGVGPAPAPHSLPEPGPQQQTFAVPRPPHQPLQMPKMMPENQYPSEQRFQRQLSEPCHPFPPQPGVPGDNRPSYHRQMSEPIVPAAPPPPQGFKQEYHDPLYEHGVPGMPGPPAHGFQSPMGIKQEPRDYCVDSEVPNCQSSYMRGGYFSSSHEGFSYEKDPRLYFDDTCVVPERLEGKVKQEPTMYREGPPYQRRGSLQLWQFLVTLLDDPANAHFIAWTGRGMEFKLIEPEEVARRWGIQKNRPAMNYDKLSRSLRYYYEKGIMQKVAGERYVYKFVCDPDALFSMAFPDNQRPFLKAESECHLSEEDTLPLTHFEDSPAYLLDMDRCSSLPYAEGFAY
# Chain of SPIB (Q01892 whole entry): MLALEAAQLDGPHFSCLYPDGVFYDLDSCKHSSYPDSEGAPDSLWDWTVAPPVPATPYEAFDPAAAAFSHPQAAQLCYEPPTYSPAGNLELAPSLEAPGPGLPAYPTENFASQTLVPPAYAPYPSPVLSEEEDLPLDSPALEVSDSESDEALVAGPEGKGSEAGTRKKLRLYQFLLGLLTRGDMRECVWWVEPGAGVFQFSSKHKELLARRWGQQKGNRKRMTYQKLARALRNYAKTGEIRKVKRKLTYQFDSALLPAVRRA
# Chain of ELF4 (Q99607 whole entry): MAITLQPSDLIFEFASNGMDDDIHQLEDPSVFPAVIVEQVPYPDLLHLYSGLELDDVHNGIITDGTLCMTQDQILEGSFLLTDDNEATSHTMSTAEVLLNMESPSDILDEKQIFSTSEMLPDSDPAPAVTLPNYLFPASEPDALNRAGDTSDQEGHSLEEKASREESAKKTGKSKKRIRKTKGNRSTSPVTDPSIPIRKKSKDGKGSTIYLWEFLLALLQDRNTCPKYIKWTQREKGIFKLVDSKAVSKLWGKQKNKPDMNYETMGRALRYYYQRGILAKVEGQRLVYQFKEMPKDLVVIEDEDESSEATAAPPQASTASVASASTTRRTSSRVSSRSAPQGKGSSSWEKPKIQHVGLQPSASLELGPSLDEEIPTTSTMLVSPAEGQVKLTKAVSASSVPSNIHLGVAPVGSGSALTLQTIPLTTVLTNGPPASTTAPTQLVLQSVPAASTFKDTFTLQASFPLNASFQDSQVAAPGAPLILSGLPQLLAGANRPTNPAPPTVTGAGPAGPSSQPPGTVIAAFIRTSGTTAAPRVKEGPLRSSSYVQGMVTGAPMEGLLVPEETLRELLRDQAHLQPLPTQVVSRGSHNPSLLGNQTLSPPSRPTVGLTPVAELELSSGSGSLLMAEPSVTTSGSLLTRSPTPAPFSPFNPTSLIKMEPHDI
# Chain of ETV1 (P50549 whole entry): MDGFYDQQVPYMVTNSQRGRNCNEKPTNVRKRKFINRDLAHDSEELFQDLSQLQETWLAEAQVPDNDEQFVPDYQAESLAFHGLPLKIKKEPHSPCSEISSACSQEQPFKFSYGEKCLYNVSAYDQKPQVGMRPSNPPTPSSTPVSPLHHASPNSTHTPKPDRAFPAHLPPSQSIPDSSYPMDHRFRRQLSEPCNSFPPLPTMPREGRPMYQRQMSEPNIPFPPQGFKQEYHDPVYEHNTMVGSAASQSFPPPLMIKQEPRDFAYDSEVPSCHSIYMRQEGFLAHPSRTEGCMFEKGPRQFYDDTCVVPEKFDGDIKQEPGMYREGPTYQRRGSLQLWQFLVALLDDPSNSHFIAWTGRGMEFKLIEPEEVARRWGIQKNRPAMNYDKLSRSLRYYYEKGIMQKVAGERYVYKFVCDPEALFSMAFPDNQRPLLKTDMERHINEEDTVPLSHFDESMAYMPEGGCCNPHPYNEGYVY
sequence,measurement,setting,value
GAATTC,binding signal,FLI1,"1.41 fold enrichment (6-mer frequency, TF over GST control)"
same,binding signal,ELK1,"1.29 fold enrichment (6-mer frequency, TF over GST control)"
same,binding signal,GABPA,"1.31 fold enrichment (6-mer frequency, TF over GST control)"
same,binding signal,ERG,"1.36 fold enrichment (6-mer frequency, TF over GST control)"
same,binding signal,ELF1,"1.31 fold enrichment (6-mer frequency, TF over GST control)"
same,binding signal,EHF,"1.43 fold enrichment (6-mer frequency, TF over GST control)"
same,binding signal,SPI1,"1.43 fold enrichment (6-mer frequency, TF over GST control)"
same,binding signal,SPIB,"1.38 fold enrichment (6-mer frequency, TF over GST control)"
same,binding signal,ELK3,"1.38 fold enrichment (6-mer frequency, TF over GST control)"
same,binding signal,FEV,"1.39 fold enrichment (6-mer frequency, TF over GST control)"
same,binding signal,ETV5,"1.42 fold enrichment (6-mer frequency, TF over GST control)"
same,binding signal,HSF1,"1.59 fold enrichment (6-mer frequency, TF over GST control)"
same,binding signal,SPIC,"1.51 fold enrichment (6-mer frequency, TF over GST control)"
same,binding signal,ELF4,"1.36 fold enrichment (6-mer frequency, TF over GST control)"
same,binding signal,ELK4,"1.27 fold enrichment (6-mer frequency, TF over GST control)"
same,binding signal,ETV2,"1.39 fold enrichment (6-mer frequency, TF over GST control)"
same,binding signal,ELF3,"1.13 fold enrichment (6-mer frequency, TF over GST control)"
same,binding signal,CRX,"1.14 fold enrichment (6-mer frequency, TF over GST control)"
same,binding signal,ETV1,"1.34 fold enrichment (6-mer frequency, TF over GST control)"
